Source: PubChem
HepG2 viability = kills HepG2 cells in TGF-b inhibitor counter-screen; HepG2 CAGA-GFP viability, ATP luminescence, 18 h; Potency, µM (doses to about 46.1 µM), for inactives: at the top dose activity change, negative = cytotoxicity, actives largely listed as cytotoxic; 0.76% of 410,000 active; AID 588856; also: potency is read from the fitted curve at half-maximal effect
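HepG2 CAGA-GFP cells (1000/well, DMEM with 1% FBS) received compound, then TGF-beta at 500 pg/mL final, and were incubated 18 hours at 37 degrees C. Viability was read by CellTiter-Glo luminescence. Media-only wells were set as complete cell-killing and DMSO as no toxicity.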
TDP1 cell noCPT = qHTS for Inhibitors of human tyrosyl-DNA phosphodiesterase 1 (TDP1): qHTS in cells in absence of CPT; 15% of 420,000 active; Potency, µM (doses to about 46.2 µM), inactives show top-dose activity change, negative = growth inhibition, hits mostly inhibitors; DT40 Tdp1-/- hTDP1 cells, no CPT, ATP luminescence, 48 h; also: potency is read from the fitted curve at half-maximal effect; % is scaled to controls: 0 for no effect and ±100 for the full control effect; nearly all actives have a fitted effect of over 55% in size
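Chicken DT40 Tdp1-/- cells stably complemented with human TDP1 were seeded at 400 cells/well with DMSO in place of 20 nM camptothecin. After compound pinning, cells grew at least 48 hr at 37 °C; viability read by CellTiter-Glo luminescence.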
TDP1 cell CPT = growth inhibition of DT40 Tdp1-/-;hTDP1 cells with camptothecin (screen for TDP1 inhibitors) | Potency, µM (top dose mostly 46.2 µM), without a hit: at the top dose activity change, negative = growth inhibition, usual class: inhibitors | 12% of 420,000 active | chicken DT40 Tdp1-/-;hTDP1 cells + 20 nM CPT, ATP luminescence, 48 h | AID 686979; also: potency is read from the fitted curve at half-maximal effect; % is scaled to controls: 0 for no effect and ±100 for the full control effect; nearly all actives have a fitted effect of over 55% in size
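Cell growth measured by CellTiter-Glo luminescence after a minimum 48 h, 37 C compound exposure with 20 nM CPT in Tdp1-knockout DT40 cells stably expressing hTDP1, seeded 400/well; qHTS titration format.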
IL1B secr inh = inflammasome signaling inhibition, IL-1 beta readout. activity change, % at 57.5 µM. THP-1 LPS/ATP IL-1B secretion, AlphaLISA, 16 h; active compounds read low. AID 743279. 4.7% of 360,000 active; in the data active = activity change below about -50%; inconclusive = mostly about -30% to -49%; also: % is scaled to controls: 0 for no effect and ±100 for the full control effect
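Secreted IL-1B measured by AlphaLISA bead assay after 16 h compound exposure of THP-1 cells; compounds (final up to 57.5 uM) added 1 h before LPS (250 ng/mL) and ATP (1.25 mM) stimulation; lower signal means less secretion.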
ASM inhibitor = inhibitors of human secretory acid sphingomyelinase | Potency, µM (series often up to 57.5 µM), without a hit: top-dose activity change, negative = inhibition, hits mostly inhibitors | 0.006% of 340,000 active | placental ASM, HMU-PC fluorogenic substrate, 60 min; also: potency is read from the fitted curve at half-maximal effect
Target sequence (P17405 47-631 limits assumed): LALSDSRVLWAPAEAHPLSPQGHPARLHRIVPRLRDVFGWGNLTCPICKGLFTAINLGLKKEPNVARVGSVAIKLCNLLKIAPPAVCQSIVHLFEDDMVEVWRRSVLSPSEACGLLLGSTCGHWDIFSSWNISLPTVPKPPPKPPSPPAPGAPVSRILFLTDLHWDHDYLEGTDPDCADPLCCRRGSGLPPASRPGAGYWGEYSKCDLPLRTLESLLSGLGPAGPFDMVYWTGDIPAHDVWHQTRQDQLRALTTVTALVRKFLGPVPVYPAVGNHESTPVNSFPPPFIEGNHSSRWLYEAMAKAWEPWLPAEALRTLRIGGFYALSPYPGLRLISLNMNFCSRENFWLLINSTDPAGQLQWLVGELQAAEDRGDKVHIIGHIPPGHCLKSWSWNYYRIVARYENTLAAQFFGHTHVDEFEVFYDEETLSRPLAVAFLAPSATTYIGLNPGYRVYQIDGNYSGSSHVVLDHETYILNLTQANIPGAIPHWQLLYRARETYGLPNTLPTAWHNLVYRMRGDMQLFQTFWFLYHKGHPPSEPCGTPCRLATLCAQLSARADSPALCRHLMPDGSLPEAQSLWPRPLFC
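Fluorescence read-out (Ex 386 nm, Em 447 nm) after stopping the reaction at pH 10. Enzyme: ASM from human placenta; substrate HMU-PC0, 9 uM final; 60 min, 37 °C. Compound preincubation 10 min, ambient temperature.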
TGFb SMAD3 inh = blocks TGF-b signaling. HepG2 CAGA-GFP TGF-b/SMAD3 reporter, GFP fluorescence, 18 h; TGF-beta stimulated, 500 pg/mL final. Potency, µM (titrated, usually from 46.1 µM), for the others: top-dose activity, negative = inhibition, hits mostly inhibitors. 1.2% of 410,000 active. AID 588855; also: potency is read from the fitted curve at half-maximal effect; % is scaled to controls: 0 for no effect and ±100 for the full control effect; nearly all actives have a fitted effect of over 65% in size
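Read-out: total well GFP (ex488/em500-530) summed from mean per-cell fluorescence. Cells: HEPG2 CAGA-GFP, 1% FBS DMEM, 18 h at 37 degrees C with 500 pg/mL final TGF-beta. Unstimulated wells served as the full-inhibition control; stimulated DMSO wells = 0%.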
* marks the source's active call; other numbers are inactive results; ? = inconclusive; nt = no result given; [ ] = remark or other dose. Shown are actives, neighbours in structure and some others; about 19% of the full set was active somewhere. Unless noted, calls follow the shape of the dose curve; as a rule, active = well fitted curve in the direction sought with a large enough effect; inconclusive = small, poorly fitted or top-dose-only effect, or another doubt; inactive = no such curve, though single readings can be large; an effect the other way counts as inactive or inconclusive.

SMILES | HepG2 viability | TDP1 cell noCPT | TDP1 cell CPT | IL1B secr inh | ASM inhibitor | TGFb SMAD3 inh
COc1ccc(OC)c(C(=O)CSc2nccc(-c3ccc(Br)cc3)n2)c1 | -40.2% | 29.1µM* | ? | -14.2 | 7.0% | 0.1%
CCOc1ccccc1OCC(=O)OCC(=O)c1c(N)n(CC(C)C)c(=O)n(C)c1=O | -33.8% | 18.4µM* | ? | 6.3 | 2.8% | ?
CC(=O)Nc1ccc(S(=O)(=O)O)c(OC(C)=O)c1 | 0.5% | 10.0% | 1.4% | 15.4 | -2.4% | 22.4%
S=c1[nH]nc(COc2ccc(Cl)cc2)n1C1CCCCC1 | -31.0% | ? | ? | 18.6 | -1.5% | -21.8%
COC(=O)C1=NN(C(=O)c2ccccc2)C(C)(O)C1 (stereo unspecified) | -1.3% | 23.1µM* | ? | 1.3 | 2.6% | 6.3%
O=C(COC(=O)c1nc(Cl)ccc1Cl)NCc1cccs1 | -7.4% | -7.3% | 14.8% | 26.9 | 10.1% | -14.2%
CCCC(=O)Nc1c2c(nn1-c1ccc(C)cc1)CS(=O)(=O)C2 | -7.7% | 22.9% | 5.6% | -6.8 | -0.2% | -1.4%
Cc1cc[n+](CC(=O)c2ccc(NC(=O)c3ccccc3)cc2)cc1 | -3.4% | ? | ? | -10.0 | -0.4% | 1.6%
CC(C)(C)c1ccc(C(=O)CCCSC2=C(C#N)C(c3ccco3)C3=C(CCCC3=O)N2)cc1 (stereo unspecified) | -5.5% | 9.2µM* | 16.4µM* | -11.1 | 12.7% | -22.2%
O=C(/C=C/c1ccccc1)Nc1cccc(C(=O)NCCc2ccccc2)c1 | -34.4% | ? | ? | 3.6 | -9.4% | -19.1%
O=C(CSc1nc(-c2ccco2)cc(C(F)(F)F)n1)Nc1ccc2c(c1)CCC2 | -31.4% | ? | ? | 12.1 | -4.3% | -5.6%
CC[C@@H](C)[C@@H](N)C1=N[C@H](C(=O)N[C@@H](CC(C)C)C(=O)N[C@@H](CCC(=O)O)C(=O)N[C@@H](C(=O)N[C@@H]2CCCCNC(=O)[C@@H](CC(N)=O)NC(=O)[C@@H](CC(=O)O)NC(=O)[C@@H](Cc3cnc[nH]3)NC(=O)[C@@H](Cc3ccccc3)NC(=O)[C@@H]([C@H](C)CC)NC(=O)[C@@H](CCCN)NC2=O)[C@@H](C)CC)CS1 | nt | -12.5% | 11.4% | nt | nt | nt
CCOC(=O)c1c(C)[nH]c(C2=NNC(=Nc3ccc(OCC)cc3)SC2)c1C | 4.2% | 16.4µM* | 16.4µM* | -52.4* | ? | -56.1%
O=C(CNC(=O)c1ccc(-c2ccccc2)cc1)Nc1ccc(S(=O)(=O)Nc2ncccn2)cc1 | 2.2% | -0.6% | 1.3% | 41.9 | -0.9% | -10.6%
CCc1ccc(CNC(=O)c2ccc(NC(=O)N3CCCCc4ccccc43)cc2)cc1 | -0.6% | ? | 20.6µM* | nt | nt | -0.2%
Cc1cc(/C=C(\C#N)C(=O)NCCc2c[nH]c3ccccc23)c(C)n1C | -23.0% | ? | ? | ? | -5.2% | -0.3%
Cc1ccc(C(=O)Nc2nc(-c3cc(Cl)sc3Cl)cs2)cc1 | -3.3% | ? | -26.2% | 23.7 | -1.4% | 0.8%
COc1cc(/C=N/NC(=O)c2cccnc2)ccc1OCC(=O)Nc1ccc(C)cc1 | 9.7% | -23.3% | 18.8% | 13.7 | 13.0% | 12.7%
O=C(O)Cn1c(=O)n(Cc2ccccc2)c2ccccc21 | 18.3% | 1.5% | -12.6% | -13.0 | 5.2% | 36.0%
CCc1nn(C(CC)C(=O)NCCCN2CC(C)CC(C)C2)c(=O)c2cc3oc(C)cc3n12 (stereo unspecified) | -26.4% | ? | 16.4µM* | -9.8 | 1.4% | -1.9%
CCCS(=O)(=O)c1ccc(COC(=O)Cc2ccc([N+](=O)[O-])cc2)cc1 | -0.4% | ? | ? | -7.1 | -1.4% | 8.9%
CN1CCN([C@@H]2CS(=O)(=O)N[C@H]2COCc2ccccc2)CC1 | 6.7% | 0.1% | 5.9% | 24.5 | nt | -2.0%
CCc1cc2c(=O)c(-c3cnn(-c4ccccc4)c3)c(C)oc2cc1OCC(=O)Nc1ccc(F)c(F)c1 | 8.0% | 9.2µM* | 14.6µM* | 0.0 | -0.8% | -1.7%
C=CCN(c1ccccc1C(=O)O)S(=O)(=O)c1ccc(C)cc1 | 3.7% | -6.6% | 9.1% | -6.4 | 2.8% | 8.3%
Cc1sc2nc(SCC(=O)Nc3ccccc3F)[nH]c(=O)c2c1C | 1.5% | -22.0% | -6.0% | 16.0 | -0.3% | 32.8%
SMILES | HepG2 viability | TDP1 cell noCPT | TDP1 cell CPT | IL1B secr inh | ASM inhibitor | TGFb SMAD3 inh
Nc1c(C(=O)NCCc2ccccc2)nnn1Cc1ccc(Br)cc1F | 2.2% | -24.6% | -0.8% | 0.0 | 1.4% | -2.3%
O=C(Nc1ccc(Cl)cc1)Nc1ccccc1CC[N+](=O)[O-] | 3.8% | ? | 13µM* | -14.7 | -0.2% | 8.7%
CC(=O)CC1N(S(=O)(=O)c2ccc(C)cc2)c2ccccc2N1S(=O)(=O)c1ccc(C)cc1 | nt | 7.1% | 18.8% | 0.0 | nt | nt
CCCCNC(=O)c1onc(CSc2nc3ccccc3[nH]2)c1C(=O)NCCCC | -28.4% | ? | ? | -24.1 | -13.6% | ?
Cc1c(CN2CCOc3ccc(C(C)(O)COc4ccccc4)cc3C2)cnn1C (stereo unspecified) | nt | -28.8% | -7.2%[9.04 µM] | nt | nt | nt
O=C(NN1CCOCC1)c1cc(-c2ccc(Cl)c(Cl)c2)nc2ccccc12 | -0.8% | 1.3µM* | ? | -17.0 | -4.4% | 1.3%
Cc1ccc(-n2c(O)c(C=NCc3ccccn3)c3ccccc3c2=O)cc1C | -16.2% | 25.9µM* | 8.2µM* | -66.5* | -5.6% | -4.7%
O=c1cc(CSc2nnc(Nc3ccccc3F)s2)nc2sccn12 | -15.1% | 23.1µM* | ? | -9.5 | 5.3% | -20.5%
